According to ChEMBL document CHEMBL1961873, “Compounds: GSK PKIS; Assays: Nanosyn kinase panel” (2012):

Columns and labels:
[1] = biological target: T1, Serine/threonine-protein kinase Nek9 (Homo sapiens) (UniProt Q8TD19); settings: at 1 µM;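 note: each value is a mean percent inhibition of NEK9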
T1 sequence (whole entry): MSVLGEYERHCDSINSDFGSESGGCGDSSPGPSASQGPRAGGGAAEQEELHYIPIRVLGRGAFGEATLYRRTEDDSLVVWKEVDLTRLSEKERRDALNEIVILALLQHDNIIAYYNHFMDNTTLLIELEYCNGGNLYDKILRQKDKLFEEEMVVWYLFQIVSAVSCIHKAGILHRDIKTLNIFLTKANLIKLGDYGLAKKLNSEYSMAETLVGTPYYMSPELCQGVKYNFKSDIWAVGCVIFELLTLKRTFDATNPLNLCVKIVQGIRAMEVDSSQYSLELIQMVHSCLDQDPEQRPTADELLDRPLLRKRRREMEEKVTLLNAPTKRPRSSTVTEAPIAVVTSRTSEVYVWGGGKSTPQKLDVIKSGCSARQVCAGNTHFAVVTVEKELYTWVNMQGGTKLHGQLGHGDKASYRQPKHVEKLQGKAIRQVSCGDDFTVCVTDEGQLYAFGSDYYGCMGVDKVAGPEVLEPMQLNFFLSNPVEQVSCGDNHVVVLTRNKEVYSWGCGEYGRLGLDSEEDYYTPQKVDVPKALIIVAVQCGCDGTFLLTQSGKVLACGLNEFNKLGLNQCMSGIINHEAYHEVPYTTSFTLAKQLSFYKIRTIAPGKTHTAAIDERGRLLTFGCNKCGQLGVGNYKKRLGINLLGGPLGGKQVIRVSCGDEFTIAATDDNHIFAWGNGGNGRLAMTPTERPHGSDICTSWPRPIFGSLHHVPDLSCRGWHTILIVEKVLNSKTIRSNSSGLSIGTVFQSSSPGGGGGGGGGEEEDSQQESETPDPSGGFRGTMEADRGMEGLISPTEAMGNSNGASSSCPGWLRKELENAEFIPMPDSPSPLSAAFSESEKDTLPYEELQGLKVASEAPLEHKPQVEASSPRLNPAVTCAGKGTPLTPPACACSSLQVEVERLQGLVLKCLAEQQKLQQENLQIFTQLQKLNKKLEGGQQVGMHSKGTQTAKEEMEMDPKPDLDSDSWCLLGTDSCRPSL

[2] = biological target: Serine/threonine-protein kinase PLK1 (Homo sapiens) (UniProt P53350); settings: at 0.1 µM
[3] = biological target: Serine/threonine-protein kinase PLK1 (Homo sapiens) (UniProt P53350); settings: at 1 µM
[4] = biological target: T2, Dual specificity protein kinase TTK (Homo sapiens) (UniProt P33981); settings: at 0.1 µM
T2 sequence (whole entry): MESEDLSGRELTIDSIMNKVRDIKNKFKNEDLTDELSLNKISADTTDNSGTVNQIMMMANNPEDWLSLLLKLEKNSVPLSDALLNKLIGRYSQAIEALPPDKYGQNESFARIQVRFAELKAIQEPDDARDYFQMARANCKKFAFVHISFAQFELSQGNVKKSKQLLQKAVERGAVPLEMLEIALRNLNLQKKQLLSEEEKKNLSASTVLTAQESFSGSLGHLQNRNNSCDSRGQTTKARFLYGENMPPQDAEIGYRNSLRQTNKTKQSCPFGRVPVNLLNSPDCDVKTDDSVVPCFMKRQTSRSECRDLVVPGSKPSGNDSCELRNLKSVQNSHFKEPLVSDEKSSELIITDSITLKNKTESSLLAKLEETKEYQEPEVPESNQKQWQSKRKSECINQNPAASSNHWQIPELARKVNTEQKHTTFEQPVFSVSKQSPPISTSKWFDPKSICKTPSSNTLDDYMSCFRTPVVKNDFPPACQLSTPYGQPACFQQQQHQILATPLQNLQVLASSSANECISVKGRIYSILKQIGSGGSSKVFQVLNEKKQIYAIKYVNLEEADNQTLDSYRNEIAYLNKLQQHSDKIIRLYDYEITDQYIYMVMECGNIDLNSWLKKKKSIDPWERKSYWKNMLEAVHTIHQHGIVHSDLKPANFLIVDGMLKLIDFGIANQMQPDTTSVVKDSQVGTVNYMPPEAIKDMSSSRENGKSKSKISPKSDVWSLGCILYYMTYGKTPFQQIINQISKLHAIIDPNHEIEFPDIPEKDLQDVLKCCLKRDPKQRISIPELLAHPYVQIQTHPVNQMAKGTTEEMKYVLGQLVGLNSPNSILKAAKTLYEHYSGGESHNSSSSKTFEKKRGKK

[5] = tested on: T3, Receptor-type tyrosine-protein kinase FLT3 (Homo sapiens), P36888 [D835Y]; settings: at 1 µM
T3 sequence (whole entry): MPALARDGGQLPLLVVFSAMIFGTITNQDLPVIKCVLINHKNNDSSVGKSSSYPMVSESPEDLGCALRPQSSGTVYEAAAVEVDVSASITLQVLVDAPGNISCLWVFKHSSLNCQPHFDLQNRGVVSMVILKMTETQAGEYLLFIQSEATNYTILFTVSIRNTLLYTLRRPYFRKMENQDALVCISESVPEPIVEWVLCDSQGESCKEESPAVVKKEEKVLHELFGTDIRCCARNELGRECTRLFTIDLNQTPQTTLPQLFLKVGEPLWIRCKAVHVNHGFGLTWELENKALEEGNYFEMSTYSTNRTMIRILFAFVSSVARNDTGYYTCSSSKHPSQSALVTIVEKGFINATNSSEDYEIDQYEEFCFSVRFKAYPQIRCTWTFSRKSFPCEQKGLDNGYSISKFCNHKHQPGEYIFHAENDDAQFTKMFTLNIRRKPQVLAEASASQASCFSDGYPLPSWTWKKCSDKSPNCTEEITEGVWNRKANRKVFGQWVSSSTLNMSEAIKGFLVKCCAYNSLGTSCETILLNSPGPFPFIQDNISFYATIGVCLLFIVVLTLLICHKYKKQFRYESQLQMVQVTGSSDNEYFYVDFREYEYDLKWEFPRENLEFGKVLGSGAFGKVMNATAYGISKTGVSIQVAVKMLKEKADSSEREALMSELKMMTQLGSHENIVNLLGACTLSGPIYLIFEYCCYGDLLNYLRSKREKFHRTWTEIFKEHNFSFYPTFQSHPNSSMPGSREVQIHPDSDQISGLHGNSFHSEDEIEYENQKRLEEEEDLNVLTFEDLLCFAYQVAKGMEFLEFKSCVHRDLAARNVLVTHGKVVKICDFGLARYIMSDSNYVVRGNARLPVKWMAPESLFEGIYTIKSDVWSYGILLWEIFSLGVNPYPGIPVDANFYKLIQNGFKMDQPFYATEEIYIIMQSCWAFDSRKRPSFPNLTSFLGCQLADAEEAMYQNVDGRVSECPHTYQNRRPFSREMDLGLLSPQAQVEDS

[6] = biological target: Vascular endothelial growth factor receptor 3 (Homo sapiens) (UniProt P35916); settings: at 0.1 µM
Sequence of Vascular endothelial growth factor receptor 3 (Homo sapiens) (P35916 whole entry): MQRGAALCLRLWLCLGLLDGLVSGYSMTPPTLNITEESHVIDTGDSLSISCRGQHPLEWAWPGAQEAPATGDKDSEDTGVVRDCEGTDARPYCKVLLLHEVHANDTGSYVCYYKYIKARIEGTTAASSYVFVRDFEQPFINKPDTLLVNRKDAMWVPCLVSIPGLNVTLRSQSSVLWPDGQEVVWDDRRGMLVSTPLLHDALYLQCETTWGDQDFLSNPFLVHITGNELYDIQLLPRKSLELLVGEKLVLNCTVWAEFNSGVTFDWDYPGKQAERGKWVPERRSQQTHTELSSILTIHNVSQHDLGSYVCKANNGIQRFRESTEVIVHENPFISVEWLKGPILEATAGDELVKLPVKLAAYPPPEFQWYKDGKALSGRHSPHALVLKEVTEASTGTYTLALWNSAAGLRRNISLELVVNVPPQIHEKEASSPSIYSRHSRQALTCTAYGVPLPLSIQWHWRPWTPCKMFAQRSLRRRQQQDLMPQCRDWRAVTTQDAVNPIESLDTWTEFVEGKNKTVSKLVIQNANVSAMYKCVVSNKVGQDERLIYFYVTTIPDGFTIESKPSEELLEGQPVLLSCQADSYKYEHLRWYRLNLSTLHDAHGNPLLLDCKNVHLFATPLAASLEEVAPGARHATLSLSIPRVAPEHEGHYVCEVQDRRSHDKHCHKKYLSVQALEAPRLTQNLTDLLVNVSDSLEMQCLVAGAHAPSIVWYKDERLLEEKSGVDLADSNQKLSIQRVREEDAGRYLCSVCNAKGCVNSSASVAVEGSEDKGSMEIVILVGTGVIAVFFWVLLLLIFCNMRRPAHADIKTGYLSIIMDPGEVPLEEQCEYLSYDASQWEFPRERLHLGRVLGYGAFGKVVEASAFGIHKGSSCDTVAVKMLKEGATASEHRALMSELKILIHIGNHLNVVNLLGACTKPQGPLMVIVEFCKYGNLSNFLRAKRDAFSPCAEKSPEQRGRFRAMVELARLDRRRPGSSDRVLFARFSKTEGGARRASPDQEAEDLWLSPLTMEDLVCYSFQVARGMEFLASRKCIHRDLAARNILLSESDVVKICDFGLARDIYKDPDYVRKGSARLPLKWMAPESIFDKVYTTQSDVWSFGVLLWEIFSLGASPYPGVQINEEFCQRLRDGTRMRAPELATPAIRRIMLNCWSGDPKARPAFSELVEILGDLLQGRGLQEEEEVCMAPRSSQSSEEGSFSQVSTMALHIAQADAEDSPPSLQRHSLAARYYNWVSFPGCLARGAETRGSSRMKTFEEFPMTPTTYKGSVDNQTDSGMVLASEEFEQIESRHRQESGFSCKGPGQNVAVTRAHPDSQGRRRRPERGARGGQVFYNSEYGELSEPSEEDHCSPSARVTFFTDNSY

[7] = biological target: Vascular endothelial growth factor receptor 3 (Homo sapiens) (UniProt P35916); settings: at 1 µM
[8] = biological target: Macrophage colony-stimulating factor 1 receptor (Homo sapiens) (UniProt P07333); settings: at 0.1 µM
Sequence of Macrophage colony-stimulating factor 1 receptor (Homo sapiens) (P07333 whole entry): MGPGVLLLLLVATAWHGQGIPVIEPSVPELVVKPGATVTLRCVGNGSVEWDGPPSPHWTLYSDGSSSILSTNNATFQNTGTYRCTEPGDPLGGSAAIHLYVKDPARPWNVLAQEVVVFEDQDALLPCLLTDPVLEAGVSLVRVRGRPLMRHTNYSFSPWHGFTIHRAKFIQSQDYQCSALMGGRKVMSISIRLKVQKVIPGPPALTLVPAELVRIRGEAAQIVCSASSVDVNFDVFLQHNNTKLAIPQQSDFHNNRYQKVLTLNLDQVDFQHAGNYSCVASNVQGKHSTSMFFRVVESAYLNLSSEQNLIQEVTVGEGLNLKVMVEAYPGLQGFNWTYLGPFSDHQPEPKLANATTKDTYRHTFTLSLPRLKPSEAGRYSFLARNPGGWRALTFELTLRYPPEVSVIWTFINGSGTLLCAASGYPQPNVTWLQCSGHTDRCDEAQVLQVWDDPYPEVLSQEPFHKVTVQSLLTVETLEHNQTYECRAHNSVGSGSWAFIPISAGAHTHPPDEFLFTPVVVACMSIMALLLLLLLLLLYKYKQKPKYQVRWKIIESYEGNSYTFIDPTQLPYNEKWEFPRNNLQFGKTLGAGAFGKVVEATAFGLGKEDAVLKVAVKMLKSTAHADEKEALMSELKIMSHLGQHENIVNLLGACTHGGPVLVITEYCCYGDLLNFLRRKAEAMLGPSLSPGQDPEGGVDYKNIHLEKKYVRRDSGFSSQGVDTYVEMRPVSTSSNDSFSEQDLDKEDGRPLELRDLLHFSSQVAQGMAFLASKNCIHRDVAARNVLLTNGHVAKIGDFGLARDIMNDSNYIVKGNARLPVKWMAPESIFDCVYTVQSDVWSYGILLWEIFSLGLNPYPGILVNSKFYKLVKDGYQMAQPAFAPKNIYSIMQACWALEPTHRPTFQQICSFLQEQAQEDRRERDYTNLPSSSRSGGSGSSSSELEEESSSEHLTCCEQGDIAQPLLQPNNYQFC

[9] = biological target: Macrophage colony-stimulating factor 1 receptor (Homo sapiens) (UniProt P07333); settings: at 1 µM
[10] = biological target: Tyrosine-protein kinase Fyn (Homo sapiens) (UniProt P06241); settings: at 0.1 µM
Sequence of Tyrosine-protein kinase Fyn (Homo sapiens) (P06241 2-537 limits assumed): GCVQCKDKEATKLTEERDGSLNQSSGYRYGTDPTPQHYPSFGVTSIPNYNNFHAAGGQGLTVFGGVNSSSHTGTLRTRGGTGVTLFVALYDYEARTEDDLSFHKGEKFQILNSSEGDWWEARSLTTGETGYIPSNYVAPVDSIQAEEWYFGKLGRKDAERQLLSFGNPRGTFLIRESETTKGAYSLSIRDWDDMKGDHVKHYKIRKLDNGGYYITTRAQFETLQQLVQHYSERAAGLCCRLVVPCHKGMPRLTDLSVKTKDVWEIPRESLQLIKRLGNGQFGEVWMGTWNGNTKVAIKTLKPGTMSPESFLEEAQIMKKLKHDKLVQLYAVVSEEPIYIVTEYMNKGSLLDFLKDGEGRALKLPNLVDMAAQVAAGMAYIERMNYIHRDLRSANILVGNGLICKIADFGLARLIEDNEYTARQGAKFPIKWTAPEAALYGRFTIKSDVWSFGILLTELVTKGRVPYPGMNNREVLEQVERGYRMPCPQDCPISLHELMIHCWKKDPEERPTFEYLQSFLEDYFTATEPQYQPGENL

[11] = biological target: Tyrosine-protein kinase Fyn (Homo sapiens) (UniProt P06241); settings: at 1 µM
[12] = biological target: Tyrosine-protein kinase HCK (Homo sapiens) (UniProt P08631); settings: at 0.1 µM
Sequence of Tyrosine-protein kinase HCK (Homo sapiens) (P08631 2-526 limits assumed): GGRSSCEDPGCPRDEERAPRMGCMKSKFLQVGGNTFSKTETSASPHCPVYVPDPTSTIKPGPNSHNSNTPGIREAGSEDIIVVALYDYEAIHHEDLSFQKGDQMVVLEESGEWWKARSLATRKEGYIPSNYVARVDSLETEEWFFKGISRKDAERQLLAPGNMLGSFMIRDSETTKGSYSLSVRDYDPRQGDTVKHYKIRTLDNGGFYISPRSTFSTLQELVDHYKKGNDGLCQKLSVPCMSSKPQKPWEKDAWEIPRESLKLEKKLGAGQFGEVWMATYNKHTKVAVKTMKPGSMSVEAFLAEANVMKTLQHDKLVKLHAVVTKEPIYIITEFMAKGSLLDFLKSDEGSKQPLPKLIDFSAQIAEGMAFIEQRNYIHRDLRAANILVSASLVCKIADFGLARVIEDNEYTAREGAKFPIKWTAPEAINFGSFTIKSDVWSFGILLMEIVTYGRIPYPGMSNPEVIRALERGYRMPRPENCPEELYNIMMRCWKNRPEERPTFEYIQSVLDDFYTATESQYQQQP

[13] = biological target: Tyrosine-protein kinase HCK (Homo sapiens) (UniProt P08631); settings: at 1 µM
[14] = biological target: Insulin-like growth factor 1 receptor (Homo sapiens) (UniProt P08069); settings: at 0.1 µM
[15] = biological target: Insulin-like growth factor 1 receptor (Homo sapiens) (UniProt P08069); settings: at 1 µM
[16] = biological target: Insulin receptor (Homo sapiens) (UniProt P06213); settings: at 0.1 µM
[17] = biological target: Insulin receptor (Homo sapiens) (UniProt P06213); settings: at 1 µM
[18] = biological target: Insulin receptor-related protein (Homo sapiens) (UniProt P14616); settings: at 0.1 µM
Sequence of Insulin receptor-related protein (Homo sapiens) (P14616 27-742 limits assumed): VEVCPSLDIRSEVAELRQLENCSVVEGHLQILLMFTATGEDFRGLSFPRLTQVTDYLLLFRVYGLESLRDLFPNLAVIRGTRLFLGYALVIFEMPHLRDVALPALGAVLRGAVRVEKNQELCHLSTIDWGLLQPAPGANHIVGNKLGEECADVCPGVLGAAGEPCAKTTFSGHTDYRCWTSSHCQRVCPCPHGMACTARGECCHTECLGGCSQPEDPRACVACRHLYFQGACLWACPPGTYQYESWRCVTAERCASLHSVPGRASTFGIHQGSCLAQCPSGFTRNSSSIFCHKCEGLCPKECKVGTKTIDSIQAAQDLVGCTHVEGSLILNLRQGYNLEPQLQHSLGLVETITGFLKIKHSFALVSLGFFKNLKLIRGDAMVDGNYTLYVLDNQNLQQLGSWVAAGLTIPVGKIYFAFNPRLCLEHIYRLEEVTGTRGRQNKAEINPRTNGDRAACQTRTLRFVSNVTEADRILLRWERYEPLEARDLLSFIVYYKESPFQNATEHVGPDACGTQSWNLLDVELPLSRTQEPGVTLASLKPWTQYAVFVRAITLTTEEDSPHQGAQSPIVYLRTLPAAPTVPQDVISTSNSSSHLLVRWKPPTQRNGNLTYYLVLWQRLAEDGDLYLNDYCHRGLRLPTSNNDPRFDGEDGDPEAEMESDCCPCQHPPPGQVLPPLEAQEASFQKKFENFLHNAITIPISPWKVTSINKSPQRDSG
Sequence of Insulin receptor-related protein (Homo sapiens) (P14616 747-1297 limits assumed): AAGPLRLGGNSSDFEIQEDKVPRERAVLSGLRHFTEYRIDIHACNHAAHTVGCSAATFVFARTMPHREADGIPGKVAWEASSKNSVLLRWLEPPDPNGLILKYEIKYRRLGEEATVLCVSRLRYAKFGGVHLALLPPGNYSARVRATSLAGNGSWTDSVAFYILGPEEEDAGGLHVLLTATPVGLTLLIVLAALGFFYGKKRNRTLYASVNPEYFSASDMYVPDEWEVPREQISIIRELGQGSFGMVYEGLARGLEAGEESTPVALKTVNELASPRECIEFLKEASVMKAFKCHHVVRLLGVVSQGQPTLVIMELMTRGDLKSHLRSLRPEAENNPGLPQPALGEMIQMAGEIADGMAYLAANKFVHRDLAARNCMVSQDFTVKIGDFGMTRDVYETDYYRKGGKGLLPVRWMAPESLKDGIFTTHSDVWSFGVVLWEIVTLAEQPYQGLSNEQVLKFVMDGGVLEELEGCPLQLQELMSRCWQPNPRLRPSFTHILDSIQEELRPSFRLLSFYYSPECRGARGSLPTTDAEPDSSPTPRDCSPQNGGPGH

[19] = biological target: Insulin receptor-related protein (Homo sapiens) (UniProt P14616); settings: at 1 µM
[20] = biological target: T4, Tyrosine-protein kinase ITK/TSK (Homo sapiens) (UniProt Q08881); settings: at 0.1 µM;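 note: mean percent inhibition of ITK from the GSK PKIS screen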
T4 sequence (whole entry): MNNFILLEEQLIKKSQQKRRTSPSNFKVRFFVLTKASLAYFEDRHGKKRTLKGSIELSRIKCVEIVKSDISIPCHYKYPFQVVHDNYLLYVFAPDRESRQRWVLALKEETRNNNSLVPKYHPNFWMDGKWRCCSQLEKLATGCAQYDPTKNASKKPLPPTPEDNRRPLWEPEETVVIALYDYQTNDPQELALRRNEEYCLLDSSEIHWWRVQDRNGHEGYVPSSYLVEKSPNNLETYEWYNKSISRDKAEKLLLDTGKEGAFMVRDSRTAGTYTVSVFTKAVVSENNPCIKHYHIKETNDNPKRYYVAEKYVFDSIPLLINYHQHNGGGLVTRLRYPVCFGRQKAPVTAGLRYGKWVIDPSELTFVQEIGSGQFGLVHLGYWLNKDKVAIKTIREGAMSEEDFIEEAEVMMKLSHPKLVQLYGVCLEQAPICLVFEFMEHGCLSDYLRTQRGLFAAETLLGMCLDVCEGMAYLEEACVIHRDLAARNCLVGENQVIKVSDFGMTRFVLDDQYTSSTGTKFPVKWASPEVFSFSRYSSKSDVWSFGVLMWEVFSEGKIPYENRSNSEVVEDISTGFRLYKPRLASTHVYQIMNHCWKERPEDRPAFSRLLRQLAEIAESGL

SMILES	inhibition [1]	inhibition [2]	inhibition [3]	inhibition [4]	inhibition [5]	inhibition [6]	inhibition [7]	inhibition [8]	inhibition [9]	inhibition [10]	inhibition [11]	inhibition [12]	inhibition [13]	inhibition [14]	inhibition [15]	inhibition [16]	inhibition [17]	inhibition [18]	inhibition [19]	inhibition [20]
O=C1Nc2ccc(I)cc2C1=Cc1cc(Br)c(O)c(Br)c1	7.24%	5.57%	9.77%	10.4%	2.02%	0.19%	-3.58%	4.92%	5.58%	3%	6.7%	6.42%	8.5%	5.43%	2.95%	6.33%	5.95%	0.52%	2.5%	1.48%
NC(=O)c1cc(-c2ccncc2)cc(-c2ccccc2)c1N	3.74%	4.45%	5.13%	8.7%	2.51%	2.14%	6.17%	22.8%	64.8%	6.39%	37.6%	12.1%	43.7%	5.73%	5.9%	6.28%	6.25%	2.11%	1.56%	1.61%
O=C(Nc1n[nH]c2nc(-c3ccco3)ccc12)C1CC1	-0.33%	1.81%	0.82%	1.09%	3.83%	-1.89%	2.09%	-1.01%	2.62%	1.1%	1.67%	3.22%	7.96%	1.21%	2.33%	-3.11%	0.45%	1.25%	0.79%	1.08%
CCN(CC)Cc1ccc(Nc2nccc(-c3cnn4ncccc34)n2)cc1	13.7%	5.43%	8.15%	12.4%	17.1%	-5.53%	0.13%	29.6%	68.9%	-1.69%	5.04%	4.93%	13.5%	3.11%	54.6%	21.9%	73.2%	2.45%	7.36%	-3.08%
O=C(Nc1ccc(Oc2ccc3[nH]c(NC(=O)c4ccccc4)nc3c2)cc1)Nc1cc(C(F)(F)F)ccc1F	10.3%	2.66%	1.84%	5.51%	14%	14.1%	36.2%	4.75%	48.1%	3.06%	21.5%	7.45%	21.8%	10.6%	7.91%	2%	2.26%	2.66%	3.55%	1.11%
Nc1nccc(-c2c(-c3ccc(F)cc3)ncn2C2CCC(O)CC2)n1 (stereo not given)	-1.68%	-2.32%	-1.2%	-4.27%	0.98%	1.39%	-0.22%	2.19%	14.7%	1.57%	6.58%	1.96%	12.7%	-1.46%	-1.17%	0.89%	-0.36%	-0.97%	-2.71%	-0.36%
Fc1ccc(-c2ncn(C3CCNCC3)c2-c2ccnc(Oc3ccc(Oc4ccccc4)cc3)n2)cc1	4.8%	4.45%	6.8%	6.67%	-1.89%	3.28%	1.1%	2.27%	3.02%	2.65%	5.66%	5.33%	8.1%	5.31%	1.58%	7.04%	3.44%	1.91%	3.32%	3.37%
